Here are results for one compound from ChEMBL document CHEMBL2218924, “A broad activity screen in support of a chemogenomic map for kinase signalling research and drug discovery” (Biochem J, 2013).

Test [1] deals with Tyrosine-protein kinase SYK (Homo sapiens) (UniProt P43405). The conditions noted are these: at 10 µM.
In test [2] the target is T1, Mitogen-activated protein kinase kinase kinase 7 (Homo sapiens) (UniProt O43318).
T1 sequence (whole entry): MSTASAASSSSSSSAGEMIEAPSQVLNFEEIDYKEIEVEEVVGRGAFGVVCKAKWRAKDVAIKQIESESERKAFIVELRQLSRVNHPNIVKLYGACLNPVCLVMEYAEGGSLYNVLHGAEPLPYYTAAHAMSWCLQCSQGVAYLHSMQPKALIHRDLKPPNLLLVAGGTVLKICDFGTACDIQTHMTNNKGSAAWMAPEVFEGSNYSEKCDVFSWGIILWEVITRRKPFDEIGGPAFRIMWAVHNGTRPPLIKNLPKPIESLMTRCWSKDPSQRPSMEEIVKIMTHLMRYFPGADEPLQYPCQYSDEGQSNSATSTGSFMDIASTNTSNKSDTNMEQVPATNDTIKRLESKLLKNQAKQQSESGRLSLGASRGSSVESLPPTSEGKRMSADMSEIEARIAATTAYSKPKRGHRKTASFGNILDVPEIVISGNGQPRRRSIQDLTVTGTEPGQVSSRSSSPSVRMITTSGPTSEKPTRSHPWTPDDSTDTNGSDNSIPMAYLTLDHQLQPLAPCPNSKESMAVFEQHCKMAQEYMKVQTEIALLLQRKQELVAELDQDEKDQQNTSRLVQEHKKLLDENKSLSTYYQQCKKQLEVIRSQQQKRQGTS
To be noted: at 1 µM.

The target of test [3] is T1, Mitogen-activated protein kinase kinase kinase 7 (Homo sapiens). To be noted: at 10 µM.
The target of test [4] is T2, Serine/threonine-protein kinase TAO1 (Homo sapiens) (UniProt Q7L7X3).
T2 sequence (whole entry): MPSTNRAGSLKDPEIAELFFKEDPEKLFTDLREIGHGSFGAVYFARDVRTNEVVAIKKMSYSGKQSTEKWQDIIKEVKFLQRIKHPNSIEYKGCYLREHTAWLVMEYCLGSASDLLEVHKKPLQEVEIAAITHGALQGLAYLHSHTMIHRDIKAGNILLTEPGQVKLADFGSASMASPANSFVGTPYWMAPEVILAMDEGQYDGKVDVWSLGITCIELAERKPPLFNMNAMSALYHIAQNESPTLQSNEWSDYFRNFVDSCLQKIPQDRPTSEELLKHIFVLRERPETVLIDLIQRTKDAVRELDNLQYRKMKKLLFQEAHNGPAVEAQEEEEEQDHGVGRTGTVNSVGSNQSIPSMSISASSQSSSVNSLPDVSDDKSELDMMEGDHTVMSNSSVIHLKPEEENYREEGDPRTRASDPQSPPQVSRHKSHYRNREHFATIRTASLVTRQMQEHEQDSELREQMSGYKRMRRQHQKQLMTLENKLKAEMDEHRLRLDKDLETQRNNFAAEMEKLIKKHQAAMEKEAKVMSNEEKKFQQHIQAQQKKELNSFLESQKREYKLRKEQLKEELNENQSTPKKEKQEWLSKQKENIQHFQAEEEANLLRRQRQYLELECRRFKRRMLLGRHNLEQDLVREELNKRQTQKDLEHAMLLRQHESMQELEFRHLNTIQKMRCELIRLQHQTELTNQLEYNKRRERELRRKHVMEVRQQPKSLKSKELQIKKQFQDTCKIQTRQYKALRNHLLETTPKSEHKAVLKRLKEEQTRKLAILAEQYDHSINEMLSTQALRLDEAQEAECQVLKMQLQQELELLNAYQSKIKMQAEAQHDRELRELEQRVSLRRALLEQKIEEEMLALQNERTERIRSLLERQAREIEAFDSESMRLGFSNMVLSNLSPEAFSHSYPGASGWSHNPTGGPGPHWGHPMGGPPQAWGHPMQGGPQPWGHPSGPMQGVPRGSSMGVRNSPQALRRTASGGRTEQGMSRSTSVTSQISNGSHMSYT
The conditions noted are these: at 1 µM.

For test [5], the target named is T2, Serine/threonine-protein kinase TAO1 (Homo sapiens). The conditions noted are these: at 10 µM.
Test [6] concerns the target T3, Serine/threonine-protein kinase TAO2 (Homo sapiens) (UniProt Q9UL54).
T3 sequence (whole entry): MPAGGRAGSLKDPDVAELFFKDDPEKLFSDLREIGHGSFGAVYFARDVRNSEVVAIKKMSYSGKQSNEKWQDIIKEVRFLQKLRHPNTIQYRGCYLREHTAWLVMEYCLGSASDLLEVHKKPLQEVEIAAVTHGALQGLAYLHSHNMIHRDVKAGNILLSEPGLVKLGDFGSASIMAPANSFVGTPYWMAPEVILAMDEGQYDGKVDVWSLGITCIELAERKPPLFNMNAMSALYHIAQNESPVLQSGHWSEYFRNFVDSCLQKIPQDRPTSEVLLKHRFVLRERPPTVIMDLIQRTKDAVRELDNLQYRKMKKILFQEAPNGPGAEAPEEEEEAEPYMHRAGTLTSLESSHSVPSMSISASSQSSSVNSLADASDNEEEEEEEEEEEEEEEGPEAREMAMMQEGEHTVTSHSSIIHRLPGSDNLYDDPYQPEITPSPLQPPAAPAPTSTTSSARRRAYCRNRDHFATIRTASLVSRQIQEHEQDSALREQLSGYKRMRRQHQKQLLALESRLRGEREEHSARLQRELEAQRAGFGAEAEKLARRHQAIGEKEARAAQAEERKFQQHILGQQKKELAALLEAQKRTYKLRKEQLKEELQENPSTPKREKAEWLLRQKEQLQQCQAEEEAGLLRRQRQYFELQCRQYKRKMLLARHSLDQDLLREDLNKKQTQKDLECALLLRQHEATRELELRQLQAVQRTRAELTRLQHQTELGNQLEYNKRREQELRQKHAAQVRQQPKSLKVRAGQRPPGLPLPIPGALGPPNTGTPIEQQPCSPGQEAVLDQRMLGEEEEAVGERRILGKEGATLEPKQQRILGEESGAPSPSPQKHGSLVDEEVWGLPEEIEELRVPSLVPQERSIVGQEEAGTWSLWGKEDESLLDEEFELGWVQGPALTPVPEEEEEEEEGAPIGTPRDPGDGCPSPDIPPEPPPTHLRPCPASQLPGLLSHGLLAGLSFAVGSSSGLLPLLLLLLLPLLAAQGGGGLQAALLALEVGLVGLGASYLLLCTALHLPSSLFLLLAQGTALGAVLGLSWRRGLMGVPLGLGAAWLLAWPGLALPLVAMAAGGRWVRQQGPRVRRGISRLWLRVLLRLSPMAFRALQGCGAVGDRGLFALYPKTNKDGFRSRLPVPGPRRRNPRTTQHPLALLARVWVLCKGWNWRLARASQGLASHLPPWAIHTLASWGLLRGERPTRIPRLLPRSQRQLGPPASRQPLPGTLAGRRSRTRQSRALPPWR
To be noted: at 1 µM.

For test [7], the target named is T3, Serine/threonine-protein kinase TAO2 (Homo sapiens). To be noted: at 10 µM.
Test [8] has as its target T4, Serine/threonine-protein kinase TAO3 (Homo sapiens) (UniProt Q9H2K8).
T4 sequence (whole entry): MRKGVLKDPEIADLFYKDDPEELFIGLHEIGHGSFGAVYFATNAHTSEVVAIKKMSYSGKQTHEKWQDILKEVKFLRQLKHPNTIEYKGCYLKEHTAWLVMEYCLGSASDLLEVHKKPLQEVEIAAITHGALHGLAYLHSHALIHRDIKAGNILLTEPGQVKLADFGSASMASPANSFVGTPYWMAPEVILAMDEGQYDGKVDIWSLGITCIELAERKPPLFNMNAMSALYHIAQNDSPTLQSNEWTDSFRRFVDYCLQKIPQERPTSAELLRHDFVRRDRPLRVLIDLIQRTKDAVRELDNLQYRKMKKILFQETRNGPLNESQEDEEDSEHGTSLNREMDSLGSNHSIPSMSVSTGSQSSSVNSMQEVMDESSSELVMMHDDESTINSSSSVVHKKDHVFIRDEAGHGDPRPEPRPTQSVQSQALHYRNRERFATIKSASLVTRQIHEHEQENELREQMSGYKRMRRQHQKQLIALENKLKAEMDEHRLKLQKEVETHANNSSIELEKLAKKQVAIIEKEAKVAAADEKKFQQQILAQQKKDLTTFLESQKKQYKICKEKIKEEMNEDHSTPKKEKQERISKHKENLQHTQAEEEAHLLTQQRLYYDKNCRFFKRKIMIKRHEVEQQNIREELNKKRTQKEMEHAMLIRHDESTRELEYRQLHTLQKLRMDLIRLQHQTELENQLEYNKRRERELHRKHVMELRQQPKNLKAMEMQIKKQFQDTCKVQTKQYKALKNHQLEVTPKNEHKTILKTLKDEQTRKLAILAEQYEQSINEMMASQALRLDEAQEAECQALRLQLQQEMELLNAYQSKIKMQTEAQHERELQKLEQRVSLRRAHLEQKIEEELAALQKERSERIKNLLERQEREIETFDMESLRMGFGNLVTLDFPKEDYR
To be noted: at 1 µM.

Test [9] addresses T4, Serine/threonine-protein kinase TAO3 (Homo sapiens). To be noted: at 10 µM.
Test [10] concerns the target T5, Serine/threonine-protein kinase TBK1 (Homo sapiens) (UniProt Q9UHD2).
T5 sequence (whole entry): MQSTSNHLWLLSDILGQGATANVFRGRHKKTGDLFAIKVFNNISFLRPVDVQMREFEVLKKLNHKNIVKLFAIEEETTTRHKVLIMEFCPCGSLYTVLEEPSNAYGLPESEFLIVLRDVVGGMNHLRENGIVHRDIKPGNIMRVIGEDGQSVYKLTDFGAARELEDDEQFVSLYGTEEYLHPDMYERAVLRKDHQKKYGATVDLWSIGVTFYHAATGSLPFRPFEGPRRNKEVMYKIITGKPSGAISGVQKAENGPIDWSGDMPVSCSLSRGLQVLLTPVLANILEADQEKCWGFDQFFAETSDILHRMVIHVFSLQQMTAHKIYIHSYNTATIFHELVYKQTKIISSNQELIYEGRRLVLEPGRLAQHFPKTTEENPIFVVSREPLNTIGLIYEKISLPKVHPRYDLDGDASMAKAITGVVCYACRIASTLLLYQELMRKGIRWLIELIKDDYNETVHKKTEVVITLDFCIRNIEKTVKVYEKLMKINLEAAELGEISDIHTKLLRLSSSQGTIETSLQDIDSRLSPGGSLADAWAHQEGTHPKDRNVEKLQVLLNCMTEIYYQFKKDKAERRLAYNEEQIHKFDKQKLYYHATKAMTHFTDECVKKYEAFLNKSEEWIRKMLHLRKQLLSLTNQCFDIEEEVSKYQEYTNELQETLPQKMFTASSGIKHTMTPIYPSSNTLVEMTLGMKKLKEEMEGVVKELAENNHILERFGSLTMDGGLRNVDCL
To be noted: at 1 µM.

As to `O=C(Nc1cccc(Nc2cc(Nc3cccc(C(F)(F)F)c3)ncn2)c1)C1CC1`, the residual activity in [1] worked out at 105%; in test [2] it was 95%; in [3] it was 95%; in test [4], 100%; in test [5] it was 73%; in [6], 94%. The residual activity in [7] is 80%; in [8] it was 100%; in test [9], 96%; in [10] it was 89%.
